# According to PubChem BioAssay (NCI):
# “And” between values parts separate entries of the source, which are not always exact repeats. Equal entries are not always repeated. About 83,000 compounds went through this panel and 20% of them were active in at least one assay; those are over-represented in the sample as a whole.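 Growth was measured after 48 h exposure to one concentration of compound in 96-well plates. Values under 10 count as active.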 The source made the active and inactive calls.
# How the values were obtained:
# Test in all cases: NCI-60 one-dose screen, 48 h (100 = growth as untreated, 0 = no growth, -100 = all killed)
# Conditions in all cases: 10 µM unless noted
# HCT-15 colon = system: HCT-15 colon
# HT29 colon = system: HT29 colon
# SNB-75 CNS = system: SNB-75 CNS
# SNB-19 CNS = system: SNB-19 CNS
# U251 CNS = system: U251 CNS
# PC-3 prostate = system: PC-3 prostate
# SK-MEL-5 melanoma = system: SK-MEL-5 melanoma
# UACC-62 melanoma = system: UACC-62 melanoma
# LOX IMVI melanoma = system: LOX IMVI melanoma
# SK-MEL-28 melanoma = system: SK-MEL-28 melanoma
# SK-MEL-2 melanoma = system: SK-MEL-2 melanoma
# EKVX NSCLC = system: EKVX NSCLC
# SN12C renal = system: SN12C renal
# UO-31 renal = system: UO-31 renal
# TK-10 renal = system: TK-10 renal
# ACHN renal = system: ACHN renal
# CAKI-1 renal = system: CAKI-1 renal
# A498 renal = system: A498 renal
# CCRF-CEM leukemia = system: CCRF-CEM leukemia
# MOLT-4 leukemia = system: MOLT-4 leukemia
Structure (SMILES),growth (HCT-15 colon),growth (HT29 colon),growth (SNB-75 CNS),growth (SNB-19 CNS),growth (U251 CNS),growth (PC-3 prostate),growth (SK-MEL-5 melanoma),growth (UACC-62 melanoma),growth (LOX IMVI melanoma),growth (SK-MEL-28 melanoma),growth (SK-MEL-2 melanoma),growth (EKVX NSCLC),growth (SN12C renal),growth (UO-31 renal),growth (TK-10 renal),growth (ACHN renal),growth (CAKI-1 renal),growth (A498 renal),growth (CCRF-CEM leukemia),growth (MOLT-4 leukemia)
CCCCCCCCCCCCCCCCCCOP(=O)([O-])OC1CC[N+](C)(C)CC1,-50% (active) and -67.9% (active),2.35% (active) and -29.9% (active),10.6% (inactive) and -41.7% (active),-29.2% (active) and -65.1% (active),-35.1% (active) and -68.1% (active),-50.8% (active) and -75.1% (active),38.7% (inactive) and 20% (inactive),25.3% (inactive) and 37.2% (inactive),11.4% (inactive) and -3.66% (active),57.3% (inactive),-14.6% (active),36.3% (inactive) and 41.5% (inactive),19.9% (inactive) and 24.9% (inactive),-5.55% (active) and -40.1% (active),-79.1% (active) and -93.8% (active),28.6% (inactive) and 23.9% (inactive),-9.45% (active) and -42.7% (active),-21.6% (active) and -25.3% (active),-2.22% (active) and -53% (active),-44.9% (active) and -49.8% (active)
Cc1ccnc2c1ccc1c(C)ccnc12,20.9% (inactive),17.7% (inactive),52.4% (inactive),21.9% (inactive),7.48% (active),22% (inactive),18.3% (inactive),2.66% (active),2.99% (active),20.7% (inactive),27.3% (inactive),22.2% (inactive),15.6% (inactive),-4.12% (active),25.7% (inactive),11.3% (inactive),,19.5% (inactive),13.6% (inactive),3.4% (active)
O=C(Oc1cccc2cccnc12)c1ccccc1,77.6% (inactive) and 101% (inactive),87.1% (inactive) and 99.8% (inactive),85.4% (inactive) and 96.2% (inactive),93.7% (inactive) and 108% (inactive),82.8% (inactive) and 113% (inactive),81.1% (inactive) and 93.8% (inactive),105% (inactive) and 100% (inactive),97.6% (inactive) and 106% (inactive),70% (inactive) and 100% (inactive),82.4% (inactive) and 103% (inactive),110% (inactive) and 96.7% (inactive),91% (inactive) and 107% (inactive),86% (inactive) and 104% (inactive),78.6% (inactive) and 82% (inactive),106% (inactive) and 107% (inactive),96.5% (inactive) and 104% (inactive),89.7% (inactive),117% (inactive),23.7% (inactive) and 102% (inactive),
Cc1ccc(C(=Nc2ccccc2)N=P(c2ccccc2)(c2ccccc2)c2ccccc2)cc1,2.78% (active),2.74% (active),15.6% (inactive),-15.8% (active),-7.18% (active),-31.5% (active),-96.6% (active),-78.5% (active),-82.9% (active),-48.6% (active),-51.8% (active),-16.8% (active),-10.1% (active),-79.6% (active),-23.4% (active),2.97% (active),-32.1% (active),-56.7% (active),-30.2% (active),1.64% (active)
CC(=O)C(=Cc1ccc(C=C(C(C)=O)C(C)=O)cc1)C(C)=O,-32.7% (active),-60.5% (active),73.1% (inactive),19.1% (inactive),-23.7% (active),2.43% (active),72.8% (inactive),-41.6% (active),-97.8% (active),-34.8% (active),70.8% (inactive),94.2% (inactive),17.4% (inactive),-12.2% (active),5.12% (active),-33.5% (active),-50.7% (active),94.1% (inactive),-5.86% (active),6.74% (active)
COc1cc(/C=C/C(C)=O)ccc1O,96.9% (inactive) and 96.3% (inactive),109% (inactive) and 125% (inactive),98.4% (inactive) and 82.5% (inactive),98.3% (inactive) and 112% (inactive),103% (inactive) and 104% (inactive),92.5% (inactive) and 102% (inactive),97% (inactive) and 113% (inactive),88.5% (inactive) and 107% (inactive),104% (inactive),112% (inactive) and 103% (inactive),105% (inactive),91.8% (inactive) and 112% (inactive),98.1% (inactive) and 104% (inactive),66% (inactive) and 88.4% (inactive),97.7% (inactive) and 142% (inactive),95.9% (inactive) and 95% (inactive),,79.1% (inactive) and 116% (inactive),28.4% (inactive) and 78.1% (inactive),95.8% (inactive) and 87.2% (inactive)
Cc1cc2nc(CS)[nH]c2cc1C,101% (inactive),89.9% (inactive),75.5% (inactive),93.3% (inactive),85.1% (inactive),87.4% (inactive),87.7% (inactive),84.4% (inactive),88% (inactive),89.5% (inactive),101% (inactive),84.8% (inactive),102% (inactive),83.1% (inactive),131% (inactive),92% (inactive),,95.7% (inactive),55% (inactive),
